ATXN2 expr inh – ATXN2 expression inhibition | actives 0.72% (n = 360,000) | HEK-293 ATXN2-luciferase reporter, luminescence, 24 h | Potency, µM (top dose mostly 57 µM), actives largely listed as inhibitors; also: nearly all actives have a fitted effect of over 55% in size
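qHTS (up to 57 uM final) was run with 24 h compound exposure of reporter cells at 37 °C. Each well was multiplexed: SteadyGlo luminescence measured ATXN2-luciferase expression after a fluorogenic Gly-Phe-AFC viability readout (25 uM final).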
IL-1B inflam inh – blocks inflammasome-driven IL-1 beta release; AID 743279; actives 4.7% (n = 360,000); THP-1 LPS/ATP IL-1B secretion, AlphaLISA, 16 h; active compounds read low; activity change, % at 57.5 µM; in the data active = activity change below about -50%; inconclusive = mostly about -30% to -49%
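Secreted IL-1B measured by AlphaLISA bead assay after 16 h compound exposure of THP-1 cells; compounds (final up to 57.5 uM) added 1 h before LPS (250 ng/mL) and ATP (1.25 mM) stimulation; lower signal means less secretion.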
USP1-UAF1 inh – inhibitors of human USP1/UAF1 deubiquitinase. actives 0.23% (n = 390,000). AID 743255. recombinant USP1/UAF1, Ub-Rhodamine cleavage fluorescence. Potency, µM (series often up to 57.1 µM), usual class: inhibitors. O94782; also: nearly all actives have a fitted effect of over 60% in size
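1 nM enzyme complex + cpd, 15 min RT; start with Ub-Rho 150nM final; kinetic fluorescence ex 480/em 540, 6 reads q60 s. Buffer 50mM HEPES pH 7.8, 0.5mM EDTA, 0.1 mg/ml BSA, 1mM TCEP, 0.01% Tween-20.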
USP2a block – blocks human ubiquitin-specific protease USP2a | AID 463254 | USP2 core, Ub-CHOP2 coupled fluorogenic reporter, 485/531 | O75604 | Potency, µM (titrated, usually from 38.3 µM), hits mostly inhibitors | actives 0.01% (n = 330,000)
Target sequence (O75604 whole entry, looked up): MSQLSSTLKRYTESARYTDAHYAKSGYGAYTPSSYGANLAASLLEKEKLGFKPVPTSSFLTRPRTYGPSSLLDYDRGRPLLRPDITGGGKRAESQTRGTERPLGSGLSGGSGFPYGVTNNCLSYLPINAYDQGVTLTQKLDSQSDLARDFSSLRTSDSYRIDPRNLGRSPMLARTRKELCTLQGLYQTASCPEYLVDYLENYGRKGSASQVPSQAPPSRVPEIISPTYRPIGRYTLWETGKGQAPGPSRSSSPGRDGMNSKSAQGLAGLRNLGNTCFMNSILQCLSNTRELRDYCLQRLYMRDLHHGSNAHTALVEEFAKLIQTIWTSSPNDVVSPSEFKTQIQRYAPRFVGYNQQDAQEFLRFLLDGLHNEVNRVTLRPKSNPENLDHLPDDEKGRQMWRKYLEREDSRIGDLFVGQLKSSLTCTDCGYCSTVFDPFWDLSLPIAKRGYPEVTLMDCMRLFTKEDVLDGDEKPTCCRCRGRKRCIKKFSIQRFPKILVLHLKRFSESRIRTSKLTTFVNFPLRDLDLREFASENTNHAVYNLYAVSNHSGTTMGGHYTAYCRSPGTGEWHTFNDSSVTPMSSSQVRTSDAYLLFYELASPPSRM
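Cell-free coupled assay: 10nM USP2 core preincubated 30min RT with compound in Tris-HCl pH 8.0/CaCl2/CHAPS buffer, then 25nM Ub-CHOP2 and 25nM reporter substrate; fluorescence (Ex 485/Em 531) read after 60min RT, normalized to NEM inhibition, concentration-response curves fitted.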
S2 tox – cell viability loss in ATXN counter-screen | S2 cells (HEK-293 line with an ATXN2-luciferase reporter) viability, CellTiter-Fluor protease fluorescence, 24 h | Potency, µM (titrated, usually from 56.7 µM), most hits filed as cytotoxic | actives 0.49% (n = 400,000); also: nearly all actives have a fitted effect of over 40% in size
Large screens that a line does not name were inactive. Rows were chosen to be rich in hits. Some 4.8% of all compounds tested hit in one or more screens of this group. Unless noted, calls follow the shape of the dose curve; as a rule, active = well fitted curve in the direction sought with a large enough effect; inconclusive = small, poorly fitted or top-dose-only effect, or another doubt; inactive = no such curve, though single readings can be large; an effect the other way counts as inactive or inconclusive.

CCCCNC(=O)CCn1c(=O)c2ccccc2n(CC(=O)NCCc2ccc(OC)c(OC)c2)c1=O	none (no result: ATXN2 expr inh)
COc1ccc(-c2ccc(CCC(=O)O)n2CC(=O)Nc2ccccc2C)cc1	none
COc1ccc(CNCc2cccc(Oc3ccccc3)c2)cc1	IL-1B inflam inh -80
CCOc1ccccc1Oc1cn[nH]c1-c1ccc(O)cc1O	none
CCC[C@H]1CN(c2ccc(Br)cc2)C(=O)[C@@H]1CC(=O)Nc1ccccc1	S2 tox inconclusive (no result: USP2a block)
CCOc1cc(CNCCCN2CCOCC2)cc(Br)c1OCc1ccccc1Cl	IL-1B inflam inh -101, S2 tox inconclusive
Cc1cccn2c(=O)c3cc(C(=O)NC4CCCCC4)c(=N)n(Cc4ccccc4)c3nc12	IL-1B inflam inh -86
O=C(c1ccco1)N1CCNCC1	none (no result: IL-1B inflam inh, USP1-UAF1 inh, USP2a block)
Cc1cc(C)nc(NS(=O)(=O)c2ccc(NS(=O)(=O)c3ccc(F)c(F)c3)cc2)n1	none (no result: ATXN2 expr inh, USP2a block)
Cc1ccc(N2CC(C)Cn3c2nc2c3c(=O)n(Cc3cccc(Cl)c3)c(=O)n2C)cc1 (centres undefined)	none (no result: ATXN2 expr inh, IL-1B inflam inh, USP2a block, S2 tox)
c1ccc(Sc2ncnc3ccccc23)cc1	none (no result: IL-1B inflam inh)
O=C(Nc1ccccc1F)c1nc(S(=O)(=O)Cc2ccccc2F)ncc1Cl	ATXN2 expr inh inconclusive, S2 tox 18µM (no result: IL-1B inflam inh, USP2a block)
COc1ccc(CC(N)c2csc(Nc3cc(NCc4ccco4)ncn3)n2)cc1 (centres undefined)	ATXN2 expr inh inconclusive, IL-1B inflam inh -51.1, S2 tox inconclusive (no result: USP1-UAF1 inh, USP2a block)
Oc1ccccc1N1CCN(Cc2ncc(-c3ccccc3)o2)CC1	IL-1B inflam inh -53
COc1ccc(N2C(=O)C(Cl)=C(Oc3cccc(OC)c3)C2=O)cc1	IL-1B inflam inh -101.9
O=C(Nc1ccc(Br)cc1)c1ccc(F)c(S(=O)(=O)NCc2cccs2)c1	IL-1B inflam inh -55.0
O=C(C1CCN(Cc2nc(-c3ccc(Cl)cc3)no2)CC1)N1CCOCC1	none
COc1cc2sc3cc(NCc4ccc(C)o4)ccc3c(=O)c2cc1OC	IL-1B inflam inh -68.8
C[C@H](CO)N1C[C@H](C)[C@H](CN(C)Cc2ccc(-c3ccccc3)cc2)Oc2ccc(NS(=O)(=O)c3ccccc3)cc2CC1=O	ATXN2 expr inh inconclusive, S2 tox inconclusive
CC(C)CC1C(=O)N(Cc2cn(CCC3OCCCO3)nn2)CCS(=O)(=O)N1Cc1ccc(-c2ccc(Cl)c(Cl)c2)cc1 (centres undefined)	ATXN2 expr inh inconclusive, IL-1B inflam inh inconclusive, S2 tox 31.6µM (no result: USP2a block)
CC1CCN(S(=O)(=O)c2ccc(NC(=O)CNC3CCCCC3)cc2)CC1	IL-1B inflam inh -87.4
COc1ccc(S(=O)(=O)N(C(=O)c2ccco2)c2cc3sc(=O)oc3c3ccccc23)cc1	ATXN2 expr inh inconclusive, IL-1B inflam inh -100, S2 tox inconclusive
COc1ccc(OC)c(NC(=O)Cn2c(=O)cc(C)c3c(C)nn(-c4cccc(Cl)c4C)c32)c1	none (no result: ATXN2 expr inh, IL-1B inflam inh, USP2a block, S2 tox)
CCOC(=O)C1=CCN(S(=O)(=O)c2ccccc2C)C1c1ccc(C)cc1 (centres undefined)	none (no result: USP1-UAF1 inh, USP2a block)
Cc1sc2nc(C3CC3)nc(N3CCN(C(=O)c4ccc(Cl)cc4)CC3)c2c1C	none
COC(=O)c1ccccc1-c1ccc(/C=N/NC(=O)c2cc3ccccc3o2)o1	none
CC(NC(=O)CCc1nnc(-c2ccc(-c3ccccc3)cc2)o1)c1nc2ccccc2[nH]1 (centres undefined)	ATXN2 expr inh 3.8µM, IL-1B inflam inh inconclusive
Cn1nc(C(=O)NNC(=O)C(CCC(N)=O)NS(=O)(=O)c2ccc(Cl)cc2)c2ccccc2c1=O (centres undefined)	none
COC(=O)[C@]1(Cc2ccccc2)N[C@H](CN(C)C(=O)Nc2ccc(Cl)cc2)[C@@H]2C(=O)N(Cc3ccccc3)C(=O)[C@@H]21	IL-1B inflam inh -64
Brc1ccc(-c2cn3nc4c(nc3n2)CCCC4)cc1	USP1-UAF1 inh inconclusive, S2 tox inconclusive
N#CC1=C(N)Oc2cc(N)ccc2C1c1ccc(Cl)cc1 (centres undefined)	IL-1B inflam inh -75
CN(C)CCCN(C(=O)c1ccc2c(c1)CCCC2)c1nc2cc3c(cc2s1)OCO3	ATXN2 expr inh inconclusive, IL-1B inflam inh -86
